± gives the uncertainty stated by the source.

Experimental findings from the supplement of paper PMC3898565 are described below.
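Also: viable cell number estimated from Alamar Blue fluorescence read at 560/90, part of a single-dose primary screen of an FDA-approved drug library.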

The subject of this assay is U87. The assay can be described thus: cell viability relative to vehicle control; higher = less growth inhibition (less active). The note with it: 10 µM; 72 h.
`COc1ccc(CCN)cc1OC` [Homoveratrylamine]: the cell viability was 104 ± 1.1%.

For `COc1cc(N)c(Cl)cc1C(=O)NC1CN2CCC1CC2` (configuration not stated) [Zacopride], the cell viability came to 101.7 ± 0.79%.

Take `Oc1ccc2c3c1O[C@H]1c4[nH]c5ccccc5c4C[C@@]4(O)[C@@H](C2)N(CC2CC2)CC[C@]314` [Naltrindole]: the cell viability amounted to 105 ± 3%.

`C[C@]12CC[C@H](O)CC1=CC[C@@H]1[C@@H]2CC[C@]2(C)C(=O)CC[C@@H]12`: the cell viability was 116 ± 9.3%.

Regarding `C=C(C)CN1CC[C@]23c4c5ccc(O)c4O[C@H]2c2[nH]c4ccccc4c2C[C@@]3(O)C1C5`, the cell viability was determined as 101 ± 1.4%.

Take `O=C1Nc2ccc(Cl)cc2C(c2ccccc2Cl)=NC1O` (configuration not stated) [Lorazepam]: the cell viability came to 105.6 ± 0.26%.

In the case of `Cc1ccc(-c2nc3ccc(C)cn3c2CC(=O)N(C)C)cc1`, the cell viability was found to be 106 ± 1.9%.

Consider `CN1C(=O)CN=C(c2ccccc2)c2cc(Cl)ccc21` [Diazepam], for which the cell viability is 98.6 ± 2.1%.

Take `COc1cc2c(cc1OC)[C@@]13CCN4CC5=CCO[C@H]6CC(=O)N2[C@H]1[C@H]6[C@H]5C[C@H]43` [Brucine]: the cell viability amounted to 107 ± 1.1%.

Take `O=C(O)C(Cl)Cl`: the cell viability came to 101 ± 1.6%.

With `COc1ccc(C(CN(C)C)C2(O)CCCCC2)cc1` (configuration not stated), the cell viability amounted to 103 ± 1.8%.

For `c1ccc(Cn2ccnc2)cc1`, the cell viability is 105 ± 1.2%.

`CC(O)(CS(=O)(=O)c1ccc(F)cc1)C(=O)Nc1ccc(C#N)c(C(F)(F)F)c1` (configuration not stated): the cell viability turned out to be 103 ± 1.5%.

Take `c1ccc2c(c1)Nc1ccccc1S2`: the cell viability amounted to 110.5 ± 0.17%.

Regarding `CCN(CC)CCOC(=O)C(O)(c1ccccc1)c1ccccc1`, the cell viability came out at 101 ± 3.5%.

Regarding `C=C1C[C@@H]2[C@H](CC[C@]3(C)C(=O)CC[C@@H]23)[C@@]2(C)C=CC(=O)C=C12`, the cell viability stood at 107 ± 2.5%.

On to `CN1CC[C@]2(c3cccc(O)c3)Cc3nc4ccccc4cc3C[C@H]2C1`, for which the cell viability was 103 ± 1.4%.

For orientation: cell viability means a read-out of living cells in per cent, often relative to untreated cells.
